# Results: PubChem BioAssay
# Test system: Sam68 (KHDRBS1)
# Assay: compounds binding KHDRBS1 protein – biochemical, small-molecule microarray, 635 nm fluorescence, primary screen (AID 1125);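 also: score merges 667 nm channel intensity with signal to noise over triplicate slides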
# Details: higher = more signal
row,SMILES,composite z-score
1,CCN(CC)c1ccc(N2CC=CC34O[C@@H]5C=CCOC(=O)[C@@H]5[C@H]3C(=O)N(CCO)[C@@H]4C2=O)cc1 (stereo not given in full),-0.683
2,CCOC(=O)C1=CC[C@@H](c2ccccc2)N(S(=O)(=O)C[Si](C)(C)C)[C@H]1c1ccccc1,1.34
3,CN(C)CCCC[C@@H]1NC(=O)[C@@H]2C[C@H](C(=O)NCc3ccc(F)cc3)[C@H](c3ccc(O)cc3)N2C1=O,0.17
4,C=CCOC(=O)[C@H]1[C@@H]2C(=O)O[C@@H](c3ccccc3)[C@@H](c3ccccc3)N2[C@@H](c2ccc(OCCOC(=O)[C@@H]3C[C@@H]4C(=O)N[C@@H](CC(C)C)C(=O)N4[C@@H]3c3ccc(O)cc3)cc2)[C@]12C(=O)Nc1ccc(I)cc12,1.3
5,COCCCNC(=O)[C@@H]1c2ccccc2C(=O)N(C2CCCCC2)[C@H]1c1ccc(CO)cc1,-0.724
6,CN(C)CCCC[C@@H]1NC(=O)[C@H]2C[C@@H](C(=O)NCc3ccc(F)cc3)[C@@H](c3ccc(O)cc3)N2C1=O,1.16
7,COc1ccc(C#Cc2ccc3c(c2)[C@]2(C(=O)N3)[C@H](C(=O)Nc3nc4ccccc4s3)[C@H]3C(=O)O[C@H](c4ccccc4)[C@H](c4ccccc4)N3[C@@H]2c2ccc(OCCO)cc2)cc1,1.31
8,C=CCC(OC(C)=O)[C@@H]1[C@@H](N(Cc2ccc(-c3cccc(C(F)(F)F)c3)o2)C(=O)c2cccc3ccccc23)c2cc(OCCCO)ccc2N1C(=O)c1ccc2ccccc2n1 (stereo not given in full),-0.258
9,C[N+](C)(C)CCCC[C@@H]1NC(=O)[C@H]2C[C@@H](C(=O)NCCCCCNC(=O)CS)[C@@H](c3ccc(O)cc3)N2C1=O,0.616
10,C=CCC(OC(C)=O)[C@@H]1[C@@H](N(Cc2cccc3ccccc23)C(=O)c2cccc3ccccc23)c2cc(OCCCO)ccc2N1C(=O)Cc1ccc2ccccc2c1 (stereo not given in full),-0.0418
11,COc1ccc(C(O)C2C=CC3C(=O)N(C)C(=O)C3N2Nc2ccc([N+](=O)[O-])cc2[N+](=O)[O-])cc1OCc1ccccc1 (stereo not given),1.32
12,COCCOC(=O)N1C(=O)[C@@]2(c3cc(C#CCC(C(=O)OC)C(=O)OC)ccc31)[C@H](C(=O)N1CCc3cc(OC)c(OC)cc3C1)[C@H]1C(=O)O[C@H](c3ccccc3)[C@H](c3ccccc3)N1[C@@H]2c1ccc(O)cc1,1.17
13,C=CCNC(=O)[C@@H]1[C@H]2C(=O)O[C@H](c3ccccc3)[C@H](c3ccccc3)N2[C@H](c2ccc(O)cc2)[C@@]12C(=O)Nc1ccc(C#CC3(O)CCCCCC3)cc12,-0.133
14,COCCOC(=O)N1C(=O)[C@@]2(c3ccccc31)[C@H](C(=O)N1CCCCCCC1)[C@H]1C(=O)O[C@H](c3ccccc3)[C@H](c3ccccc3)N1[C@@H]2c1ccc(O)cc1,1.3
15,N#Cc1ccc(C(O)C2C=CC3C(=O)NC(=O)C3N2Nc2ccccn2)cc1 (stereo not given),-0.106
16,CC(C)C[C@H]1NC(=O)[C@@]23C(=O)N[C@@H](Cc4ccccc4)C2[C@H](C)[C@@]2(C)O[C@H]2C3/C=C/C/C=C\CNC(=O)[C@@H]2CCCN2C1=O (stereo not given in full),0.975
17,CCCC[C@@H]1C[C@H]1[C@@H](NC(=O)Cc1ccccc1)c1ccc(Cl)cc1,1.31
18,NC(=O)N1C(=O)C2C(C1=O)C1C=C(CCCO)C2C(c2ccc(CN3CCCC3)cc2)N1Cc1cccc(OC(F)(F)F)c1 (stereo not given),0.64

row,SMILES,composite z-score
1,CCOC(=O)C[C@H]1[C@H](OC(=O)c2ccc(C(=O)c3ccccc3)cc2)[C@@H](NC(=O)c2ccc3ccccc3c2)c2cc(OCCCO)ccc2N1C(=O)c1ccc2ccccc2n1,1.09
2,O=C1NC(=O)C2C1C=CC(C(O)c1ccc(F)cc1)N2Nc1ccccn1 (stereo not given),-0.288
3,COc1ccc([Si](C)(C)[C@H]2[C@H](CC(=O)N3Cc4ccccc4C[C@H]3CO)O[C@@]3(C(=O)N(Cc4cccc(N5C(=O)c6cccc7cccc5c67)c4)c4ccccc43)[C@@H]2C)cc1,1.15
4,COC(=O)[C@@]1(Cc2ccccc2)[C@@H]2[C@@H](CC(=O)[C@H]2CC(=O)C(=O)N(C)C)CN1C(=O)c1ccccc1,-0.125
5,COC(=O)[C@]1(CO)N=C(c2ccc(OCCCO)cc2)O[C@@H]1c1ccccc1CN=[N+]=[N-],0.363
6,CC(C)CNC(=O)[C@@H]1c2ccccc2C(=O)N(C(C)C)[C@H]1c1ccc(CO)cc1,-0.463
7,Cc1c(NC(=O)/C(C#N)=C/c2ccc(Cl)cc2)c(=O)n(-c2ccccc2)n1C,0.396
8,O=C1c2ccccc2[C@](Cc2ccccc2I)(C(=O)O)[C@H](c2ccc(CO)cc2)N1Cc1ccccc1,1.25
9,CCC[C@@H]1C=C(C(=O)OCC)[C@H](c2ccccc2)N1S(=O)(=O)c1ccc(C)cc1,1.3
10,COCCOC(=O)N1C(=O)[C@@]2(c3cc(C#CCC(C(=O)OC)C(=O)OC)ccc31)[C@H](c1ccc(OCCO)cc1)N1[C@H](c3ccccc3)[C@H](c3ccccc3)OC(=O)[C@H]1[C@@H]2C(=O)N1CCCCCCC1,1.3
11,CCOC(=O)C[C@H]1[C@H](OC(=O)c2ccc(-c3ccccc3)cc2)[C@@H](NC(=O)CC(C)C)c2cc(OCCCO)ccc2N1C(=O)Cc1ccc(OC)cc1,0.309
12,COCCOC(=O)N1C(=O)[C@@]2(c3cc(C#CCC(C(=O)OC)C(=O)OC)ccc31)[C@H](C(N)=O)[C@H]1C(=O)O[C@H](c3ccccc3)[C@H](c3ccccc3)N1[C@@H]2c1ccc(OCCO)cc1,1.29
13,C=CCC(OC(C)=O)[C@@H]1[C@@H](N(Cc2ccc(-c3cccc(C(F)(F)F)c3)o2)C(=O)c2cccc3ccccc23)c2cc(OCCCO)ccc2N1C(=O)c1ccc2ccccc2c1 (stereo not given in full),-0.351
14,COC(=O)[C@@]1(Cc2ccccc2)[C@H]2c3cc(C(=O)N4CCCC4)n(Cc4ccc(C(F)(F)F)nc4)c3C[C@H]2CN1C(=O)c1ccccc1,1.31
15,C=CC[C@@]1(C(=O)O)N=C(c2ccc(OCCCO)cc2)O[C@@H]1c1ccccc1CN=[N+]=[N-],0.826
16,COc1ccc([Si](C)(C)[C@H]2[C@H](CCn3cc([C@H](O)c4ccccc4)nn3)O[C@@]3(C(=O)N(C)c4c(Br)cc(C)cc43)[C@@H]2C)cc1,0.0516
17,CC1(C)OC[C@@]23C=C(Br)[C@@H](C[C@H]12)[C@@]1(CO1)C3=O,0.107
